PubChem BioAssay AID1631 (National Center for Advancing Translational Sciences (NCATS), 2009)
Among all 260,000 compounds or so, about 890 (0.34%) were called active. Roughly 1% stayed inconclusive and do not appear here. The call rests on the fitted dose curve; in most records, active means well fitted activation curve with a large enough effect; inconclusive means small, poorly fitted or top-dose-only effect; inactive means no such curve, though single readings can be large or run the other way. Shown is part of a subset that was picked to be rich in actives.

Molecular target: Pyruvate kinase PKM (Homo sapiens) (UniProt P14618)
Experiment: qHTS Assay for Activators of Human Muscle isoform 2 Pyruvate Kinase; further: nearly all actives have a fitted effect of over 55% in size
Conditions: purified PKM2, Kinase-Glo ATP luminescence; Potency: activation; series mostly up to 57.5 µM; activation: at the top concentration
Description: NIH Chemical Genomics Center [NCGC] Matthew G. Vander Heiden, M.D., Ph.D. [Harvard Medical School, 77 Avenue Louis Pasteur, Boston, MA 02115] MLPCN Grant: 1 R03 MH085679-01 NCGC Assay Overview: Human pyruvate kinase muscle 2 (hPK-M2) enzyme was supplied as a highly purified (>95% pure) preparation from Harvard Medical School and assayed for its ability to generate ATP from ADP using phosphoenolpyruvate (PEP) as a substrate. ATP generation was detected in a coupled reaction by luciferase-mediated luminescence, an ATP-dependent process. […] The enzyme was assayed at an intermediate level of activity to screen for both inhibitors and activators.
NCGC Assay Protocol Summary: Three uL of substrate mix (at r.t.) in assay buffer (50 mM Imidazole pH7.2, 50 mM KCl, 7 mM MgCl2, 0.01% Tween 20, 0.05% BSA) was dispensed into white solid bottom 1,536 well microtiter plates so that the final concentrations of substrates in the assay were 0.1 mM ADP and 0.5 mM PEP. 23 nL of compound were delivered by a pin tool and 1 uL of enzyme mix in assay buffer (4 degree Celsius) was added. Plates were incubated at room temperature for 1 hour. Two uL of detection mix (Kinase-Glo, Promega; at 4 degree Celsius protected from light) was added and luminescence read by a ViewLux (Perkin Elmer) at 5 second exposure/plate. Data were normalized to the uninhibited and AC100 inhibition (no enzyme). To monitor activation, the first column contained a titration of the activator, NCGC00031955-01 (16-point 1:2 dilutions in duplicate starting at 57 uM) and the first 16 rows of column 4 contained 57 uM of NCGC00031955-01.
On the % scale 0 is the no-effect control and ±100 the full control effect; potency means the concentration at half of the fitted maximal effect.

Pyruvate kinase PKM (Homo sapiens), sequence (P14618 whole entry, looked up, canonical isoform): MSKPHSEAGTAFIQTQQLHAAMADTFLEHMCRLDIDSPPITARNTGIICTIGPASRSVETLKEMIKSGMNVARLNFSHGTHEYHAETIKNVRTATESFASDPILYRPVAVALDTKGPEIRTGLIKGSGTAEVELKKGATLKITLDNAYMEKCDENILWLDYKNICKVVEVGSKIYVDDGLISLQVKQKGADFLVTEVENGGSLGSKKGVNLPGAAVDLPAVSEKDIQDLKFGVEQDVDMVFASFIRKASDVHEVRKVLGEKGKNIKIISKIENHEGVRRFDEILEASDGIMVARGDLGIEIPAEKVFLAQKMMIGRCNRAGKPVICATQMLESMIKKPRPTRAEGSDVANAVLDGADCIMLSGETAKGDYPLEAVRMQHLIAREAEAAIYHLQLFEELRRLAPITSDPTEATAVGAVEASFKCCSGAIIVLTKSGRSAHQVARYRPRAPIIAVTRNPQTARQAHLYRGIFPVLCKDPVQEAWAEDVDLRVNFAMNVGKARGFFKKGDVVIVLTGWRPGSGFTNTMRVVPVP

activation, inactive:
CC(=O)N1CCc2c(sc(NC(=O)CCS(=O)(=O)c3ccccc3)c2C#N)C1 -1.62%
CCc1ccc(CNC(=O)C2CCN(c3nnc(C)c4c(C)n(-c5ccc(C)cc5)nc34)CC2)cc1 -0.982% [at 0.46 µM, 0% is enzyme alone, no compound]
CCCc1cc(C(=O)N2CCCC(CO)(CCCc3ccccc3)C2)n(C)n1 (stereo not given) 0.0637%
CCOC(=O)c1cc(C(=O)Nc2ccc(S(=O)(=O)Nc3ccc(OC)cc3)cc2)nn1C -2.09%
Cn1c(SCC(=O)N2CCCCC2)nc2c(c1=O)SCC2 -0.468%
COc1ccc(CCn2c(=N)c(C(=O)NCc3ccco3)cc3c(=O)n4cccc(C)c4nc32)cc1 4.82%
O=C(Nc1ccc(N2CCOCC2)c(Cl)c1)c1ccc(S(=O)(=O)N2CCOCC2)cc1 0.221%
CCCC(C(=O)NC1CCCC1)N(C(=O)Cn1nnc(-c2ccc(C)o2)n1)c1cccc(O)c1 (stereo not given) 2.14%
c1ccc(Cc2ccc(OCCn3ccnc3)cc2)cc1 -7.06%
O=C(Nc1cccc(C(F)(F)F)c1)c1cnccn1 -0.998%
CCCOC1CCCN(C(=O)c2cc(COc3cncc(Cl)c3)on2)C1 (stereo not given) -0.188%
O=S(=O)(NC1CCCCC1N1CCN(c2ccccc2F)CC1)c1ccccc1 (stereo not given) 5.02%
Cc1ccc(NC(=S)Nc2ccc(F)cc2)cc1 0.501%
COc1ccc(-n2nc(C(=O)NCC(=O)N3CCN(c4ccccc4OC)CC3)c3ccccc3c2=O)c(OC)c1 -0.0302%
O=C(NCc1ccc(Cl)cc1)C1CCN(S(=O)(=O)c2cccs2)CC1 19.6%
N=c1oc2ccccc2cc1C(=O)NCc1ccccc1 -2.59%
Cc1ccccc1NC(=O)CSc1nc2ccc(Nc3nc(N4CCOCC4)nc(N4CCOCC4)n3)cc2s1 0.537%
C/C(=N\N(C)C)c1ccc(OCCOc2ccc([N+](=O)[O-])cc2)cc1 0.783%
FC(F)(F)c1cccc(Nc2ncnc3ccccc23)c1 2.31%
COc1ccc(C2=NN(C(=O)CCC(=O)O)C(c3cccs3)C2)cc1OC (stereo not given) -0.38%
Cc1cc(S(=O)(=O)NCc2ccccn2)c(Cl)cc1Cl -2.1% [at 11.5 µM, 0% is enzyme alone, no compound]
Cc1ccc(S(=O)(=O)NC2CCCCCC2)cc1C(N)=O 6.43%
CCSc1nsc(NC(=O)Nc2ccccc2OC)n1 0.348%
CC1(C(=O)NCCc2c[nH]c3ccccc23)C=CC2(CCCCC2)N1C(=O)c1ccccc1 (stereo not given) -0.336%
CS(=O)(=O)Nc1ccc(C2=NN(S(C)(=O)=O)C(c3cccs3)C2)cc1 (stereo not given) 20%
O=C(CCCC(=O)N1CCN(c2cccc(Cl)c2)CC1)c1ccccc1 1.12%
Cc1cccc(NC(=S)NCCc2ccc(Cl)cc2)c1C 0.631%
O=C(NCc1ccc2c(c1)OCO2)C1CCCN(S(=O)(=O)c2cccs2)C1 (stereo not given) -1.93%
CC1CCN(C(=S)NC(=O)c2ccccc2Br)CC1 -7.18%
Cc1cccc(-n2ncc(Cl)c(Cl)c2=O)c1 -5.55%
Cc1ccc(CN2CCN(Cc3cn(C)nc3-c3ccccc3)CC2CCO)o1 (stereo not given) 0.985%
CCCCC(C(=O)NC(C)(C)C)N(Cc1ccccc1)C(=O)c1snc(C(N)=O)c1N (stereo not given) -16.3%
CCC(C)c1ccc(NC(=S)N2CCCC2)cc1 (stereo not given) -6.17%
Nc1nnc(SCn2nnc3ccccc3c2=O)s1 1.7%
CCn1c(=O)c(=O)n(CC)c2cc(S(=O)(=O)N3CCc4ccccc43)ccc21 9.29%
CC(=O)CCC(=O)c1ccc2ccccc2c1 -3.25%
CCN(CC)CCn1c(N)c(S(=O)(=O)c2ccccc2)c2nc3ccccc3nc21 13%
O=C(CNC(=O)c1ccc(F)cc1)c1ccccc1 0.121% [at 11.5 µM, 0% is enzyme alone, no compound]
Cc1noc(C)c1CSCC(=O)N(CCC(C)C)c1c(N)n(Cc2ccccc2)c(=O)[nH]c1=O -5.51%
Cc1ccc(S(=O)(=O)N2CCN(C)CC2)cc1 -0.548%
O=C(NCc1ccccn1)C1CCN(S(=O)(=O)c2ccc(Br)cc2)CC1 3.51%
CN(C(=O)CSc1nncc2ccccc12)C1CCCCC1 -6.26%
CCOC(=O)c1ccc(NC(=O)Cc2cccs2)cc1 -1.74%
Cc1ccccc1CN1C[C@@H]2C[C@@H](c3ccc4nsnc4c3)N3CCC[C@@]23C1=O 2.46%
COC(=O)c1ccc(COc2ccc(/C=C/C(=O)c3ccc(OC)c(CSCC(=O)O)c3)cc2OC)cc1 2.32%
CCN(C(=O)COc1ccc(C(=O)c2ccccc2)cc1)c1ccccc1 -0.0123%
CC(CN1CCOCC1)OC(=O)c1ccc(C(C)(C)C)cc1 (stereo not given) 7.62%
CCC(=O)Nc1c(S(=O)(=O)c2ccccc2)c2nc3ccccc3nc2n1Cc1ccccc1 0.876%
O=C(c1ccc2c(c1)OCCO2)C1CCN(S(=O)(=O)c2cccc(F)c2)CC1 -1.6%
CC(=O)c1ccc2c(ccc3ccccc32)c1 0.0915%
O=C(NC(=S)NC1CCCCC1)c1ccc(Cl)cc1 0.722%
S=C(Nc1ccc(Br)cc1)NC1CCN(Cc2ccccc2)CC1 -1.18%
CC(=O)c1cc2c(cc1NC(=O)Cn1nc(-c3ccc(F)cc3)ccc1=O)OCO2 7.5%
CCC(C)c1ccccc1NC(=O)CN(C)CC(=O)Nc1ccccc1SC (stereo not given) 1.98%

Potency, active:
COc1cccc(NC(=O)CSc2nnc(Cc3ccc(OC)c(OC)c3)o2)c1 14.1 µM
O=c1c2ccccc2nnn1CSc1nnnn1-c1ccccc1 28.2 µM
C=CC(=O)c1ccc2ccccc2c1 10 µM
Cc1ccc(NS(=O)(=O)c2cc3c(cc2C)NC(=O)CO3)cc1 5.62 µM
CNC(=O)COc1ccc(S(=O)(=O)Nc2ccccc2)cc1 10 µM
O=C(NCc1cccs1)C1CCN(S(=O)(=O)c2ccc(Cl)cc2)CC1 14.1 µM
CN(C)N=Nc1ccc2nc[nH]c2c1 10 µM
O=c1cc(CO)oc(C(Nc2cccc(C(F)(F)F)c2)c2ccccn2)c1O (stereo not given) 25.1 µM
Cc1ccc(C)c(S(=O)(=O)Nc2cccc(-n3cnnn3)c2)c1 14.1 µM
Cc1ccccc1CN1C[C@@H]2C[C@@H](c3cn(C)nc3-c3ccccc3)N3CCC[C@@]23C1=O 5.62 µM

Potency, inactive:
COc1cc(/C=C/C(=O)N2CCc3ccccc3C2)cc(OC)c1OC
